Laboratory results reported in PubChem BioAssay (NCI).
This is part of a sample that, as a whole, favours compounds with a hit. Of some 79,000 tested, about 15% had one in any assay. A number with no mark means an inactive call. Active and inactive are the calls of the source. No stated cut-off is given here; in the data, active means growth inhibition above about 70%; inactive means the rest.

Key:
[1] = NCI Yeast Anticancer Drug Screen. Data for the rad50 strain (AID 155);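 further: 0% = growth of vehicle-only cultures of the same strain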; settings: S. cerevisiae rad50 strain growth inhibition; at 50.0 µM; hits give high values
Outline: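 Relative growth inhibition (compound vs vehicle) was measured in yeast with a defined repair-gene alteration.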

[2] = NCI Yeast Anticancer Drug Screen. Data for the mec2-1 strain (AID 157); settings: S. cerevisiae mec2-1 strain, at 50.0 µM, hits give high values
Outline: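 Yeast mec2-1 mutant treated with compound. Readout: growth inhibition vs vehicle controls.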

[3] = NCI Yeast Anticancer Drug Screen. Data for the sgs1 mgt1 strain (AID 161);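 further: 0% = growth of cultures given vehicle only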; settings: S. cerevisiae sgs1 mgt1 strain, at 50.0 µM, hits give high values
Outline: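 Inhibition of yeast growth, normalised to vehicle-treated controls, is reported for a strain bearing genetic alterations in DNA damage repair.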

[4] = NCI Yeast Anticancer Drug Screen. Data for the cln2 rad14 strain (AID 165);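 further: 0% = growth equal to vehicle treated cultures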; settings: S. cerevisiae cln2 rad14 strain, at 50.0 µM, hits give high values
Outline: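 cln2 rad14 yeast strain; compound exposure; growth inhibition read vs vehicle controls.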

[5] = NCI Yeast Anticancer Drug Screen. Data for the bub3 strain (AID 167); settings: S. cerevisiae bub3 mutant strain, at 50.0 µM, hits give high values
Outline: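 Screening used yeast with an engineered genetic alteration affecting cell cycle control. Compound-exposed cultures were compared with vehicle cultures, and reduced growth was taken as inhibition.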

[6] = NCI Yeast Anticancer Drug Screen. Data for the mlh1 rad18 strain (AID 175); settings: S. cerevisiae mlh1 rad18 strain growth inhibition; at 50.0 µM; hits give high values
Outline: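 Yeast w/ defined DNA-repair lesions; compound exposure; growth vs vehicle controls → % inhibition.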

Compound	growth inhibition [1]	growth inhibition [2]	growth inhibition [3]	growth inhibition [4]	growth inhibition [5]	growth inhibition [6]
ClCCc1ccccc1CC1=NCCc2ccccc21	18.6%	-26.4%	-23.7%	6.3%	-12.8%	54.8%
Cc1nn(C(N)=S)c(C)c1N=Nc1ccc(O)cc1	-5.2%	-4.2%	-4.9%	-29.8%	-11.2%	15.9%
CCC(CO)Nc1nncc2ccccc12 (stereo not given)	2.4%	-3.45%	1.35%	-31.5%	-10.6%	-12.3%
CC(=O)c1ccc(NC(N)=O)cc1	2.15%	-10.4%	5.3%	-8.1%	-7.15%	-12.5%
CC(C)(O)/C(=N/O)c1ccc(-c2ccccc2)cc1	-4.05%	-18.3%	0.35%	-16.1%	9.35%	10.8%
CCOC(=O)CSc1[nH]c(NC(=S)Nc2ccccc2)c(C(N)=O)c1C(N)=O	-14.2%	-8.2%	23.7%	-1.2%	7.5%	-4.45%
Cn1c(=O)c2[nH]c(C3CC(=O)CC(c4nc5c([nH]4)c(=O)n(C)c(=O)n5C)N3)nc2n(C)c1=O (stereo not given)	-1.75%	5.1%	-14.4%	1.8%	-27.4%	7.15%
O=C(O)C(c1ccccc1)C(O)C1CCCC1 (stereo not given)	-2.9%	-11.1%	1.05%	-10.8%	-7.3%	-4.45%
[Co].[O-]c1cccnc1C=Nc1ccccc1.[OH3+]	24.8%	31.6%	37.4%	30.9%	33.9%	21.9%
CCCCCCCCCCCCCCCCCCNC(=O)N1CCC(C)CC1	-7.9%	-4.8%	21.2%	-13.7%	4.95%	-24.6%
N[C@H]1c2c(Cl)cccc2C(=O)[C@H]1O	-3.7%	-1.35%	-23.2%	-4.65%	-2.2%	-49.5%
CC(=O)OC[C@]1(O)CC[C@@]23CC1C[C@@H]2CCC1C(C)(C)CCC[C@@]13C (stereo not given in full)	81.5% (active)	41.6%	64.8%	71.6% (active)	67.7%	64.4%
COC(=O)CCC(=O)CC(=O)C1=NS(=O)(=O)c2nc(S(N)(=O)=O)c(Cl)cc2N1	-5.3%	6.7%	-14.8%	-24.6%	-16.1%	-1.35%
CCOC(=O)C1=C(OC(OCC)C([Se]c2ccccc2)C(C)C)CCC1 (stereo not given)	65.8%	33.5%	65.2%	42.2%	58.6%	51%
C=CC(=O)NC1CCCCC1	-8.9%	-10.9%	-19.8%	-8.9%	-6.8%	-22.4%
COC(=O)[C@H]1[C@H]2C[C@@H]3c4[nH]c5ccccc5c4CCN3C[C@H]2C[C@@H](O)[C@@H]1OC(=O)c1cc(OC)c(OC)c(OC)c1	23.1%	-1.35%	19.4%	8.75%	21%	20.9%
C=C1C2CCC3(CCC4C5(C)CCCC4(C=NC5)C3C2)C1O (stereo not given)	8.5%	-10.7%	3.6%	6.75%	-7.3%	1.6%
CC1CCC(NC(=O)NCCCl)c2ccccc21 (stereo not given)	-7.05%	-1.3%	-1.8%	-23.8%	-14.2%	-6.65%
CCN(CC)CC(C)(C)C(=O)/C=C/c1ccc(OC)cc1	-3.7%	-8.2%	7.35%	-5.5%	0.05%	-7.3%
Cc1c([N+](=O)[O-])ccc2c(NCCCN(C)C)ccnc12	-2.5%	-5.65%	-5.35%	-6.4%	-14.3%	-36.4%
